This is a sample that favours compounds with a hit; in the whole collection about 5.4% have one here.
SKKanGAS inh: SKKanGAS growth inhibition; S. pyogenes SKKanGAS, kanamycin growth, BacTiter-Glo, 6 h; inhibition, % at 7.5 µM; 300,000 tested, 1.3% active; AID 1662;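 active means mean replicate score, as percent of positive control median, at least 50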;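 further: strain carries kanamycin resistance gene driven by streptokinase promoter and grows in 40 µg/ml kanamycin; loss of luminescence reflects streptokinase promoter inhibition or plain growth inhibition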
Calb FLC: C. albicans growth modulation with fluconazole; AID 1979; C. albicans CaCi-2 (fluconazole-resistant clinical isolate) + fluconazole, Alamar Blue growth, 48 h; 300,000 tested, 0.57% active; growth inhibition, % (no concentration beside the values);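 active means growth inhibition above about 58% in most replicates, limit read from the data, passing the limit was not always enough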;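 further: all wells also contain fluconazole at 8 µg/ml as a sub-toxic cotreatment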
CSC inhib: blocks cancer stem cells | cancer stem cell-like cells viability, luminescence | inhibition, % at 7.5 µM | 300,000 tested, 1.1% active | AID 2717; in the data active means inhibition above about 75%; tested in HMLE shEcad cells
Beta cell apopt: blocks beta cell apoptosis; INS-1E cytokine-induced death, ATP luminescence, 48 h; percent of positive-control rescue, neutral wells zero; protection from apoptosis, % (test concentration not listed); AID 435005; 300,000 tested, 0.8% active;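 active means Every replicate reaches about 75%, or at least half do and their mean reaches it too, limit read from the data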;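 further: higher means more ATP so stronger rescue from cytokine killing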
MPTP inh: inhibitors of mitochondrial permeability transition pore. inhibition, % at 10 µM. AID 602449. 360,000 tested, 1.4% active. isolated mouse mitochondria, Ca2+ swelling absorbance, 30 min;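 active means inhibition of 50% or more, scaled per plate between neutral and stimulator controls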
Mdm2 MdmX PPI: inhibitors of human Mdm2/MdmX interaction; SaOS-2 split-luciferase Mdm2/MdmX complementation, luminescence; inhibition, % at 8 µM; 330,000 tested, 3% active; AID 485346;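 active means inhibition of at least 50% at 8 µM in the primary screen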
Mdm2 MdmX conf: human Mdm2/MdmX binding inhibition, confirmed; shares compounds with Mdm2 MdmX PPI; luminescent assay; inhibition, % at 8 µM; 10,000 tested, 55% active; in the data active means inhibition above about 40%
Full FLuc ctr: full-length luciferase inhibition in Mdm2/MdmX counter-screen; shares compounds with Mdm2 MdmX PPI; SaOS-2 full-length luciferase counterscreen, luminescence; inhibition, % at 8 µM; 6,200 tested, 77% active;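 active means mean inhibition at 8 µM reaching about 37%, which flags the compound as non-specific, limit read from the data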;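 further: p53-null SaOS-2 cells with luciferase driven by a doxycycline-inducible promoter; compound on cells about two nights before reading with doxycycline added after day one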
Hits are given with their value; i = inactive; ? = inconclusive; nt = not tested or not shown.

SMILES	SKKanGAS inh	Calb FLC	CSC inhib	Beta cell apopt	MPTP inh	Mdm2 MdmX PPI	Mdm2 MdmX conf	Full FLuc ctr
O=C1C(=C2SCCCS2)CC/C1=C\c1ccc(F)cc1	i	i	i	i	i	82.1	81.0	i
O=C(c1ccco1)N1CCN(Cc2cc(=O)c(OCc3ccc([N+](=O)[O-])cc3)co2)CC1	i	i	i	nt	i	i	nt	nt
C/C(=N\NC(=O)c1cc2ccccc2cc1O)c1ccccn1	102	100	i	99	i	53	54	i
COc1ccccc1Cc1c(-c2ccc(F)cc2)nc2cc(C)c(Br)c(C)n12	nt	nt	nt	nt	i	nt	nt	nt
Nc1nccc(/C=C/c2c(F)cccc2Cl)n1	i	i	i	i	i	i	nt	nt
CCOc1ccc(/C=C2\SC(=S)N(NS(=O)(=O)c3ccccc3)C2=O)cc1OC	i	i	i	i	i	i	nt	nt
Cc1ccc2nc(SCC3CCCCO3)[nH]c2c1 (configuration not stated)	i	i	i	i	i	i	nt	nt
O=C(c1ccc(CS(=O)(=O)c2ccccc2)o1)N1CCOCC1	i	i	i	i	i	i	nt	nt
COc1ccc(C(=O)c2cnc3ccccc3c2-c2ccccc2)cc1	i	i	i	i	i	57	i	nt
COc1cccc(NC(=O)Nc2ccc(CC(=O)O)cc2)c1	i	i	nt	i	i	i	nt	nt
O=C(Nc1ccc(-c2csc(Nc3cccc(C(F)(F)F)c3)n2)cc1)c1cc([N+](=O)[O-])cc(C(F)(F)F)c1	53.4	i	88.1	110.6	i	67.9	i	nt
CCc1cc(=O)n2[nH]c(-c3ccccc3)c(-c3ccccc3)c2n1	i	i	i	i	i	58	45	52
O=C(Cn1c(-c2ccccc2)c[n+]2ccsc12)c1ccccc1	i	i	i	i	i	i	nt	nt
CN1CCCN(c2ncnc3scc(-c4ccc(F)cc4)c23)CC1	i	i	i	i	i	i	nt	nt
C[C@@H]1[C@@H](Sc2ccccc2)CC(=O)O[C@@H]1c1ccc(-c2ccccc2)cc1	i	i	i	nt	i	97.4	62.8	51.2
Nc1nonc1C(=O)NCCNc1ncccc1[N+](=O)[O-]	i	i	i	i	i	i	nt	nt
CC(C)C(c1nnnn1Cc1ccccc1)N(Cc1ccco1)Cc1cccs1 (configuration not stated)	i	i	i	i	i	i	nt	nt
CCOc1cc(/C=C2\CCC/C(=C\c3cc(Cl)c(O)c(OCC)c3)C2=O)cc(Cl)c1O	i	i	i	75	i	100	94	i
CN(C)CCCNC(=O)C[C@H]1C[C@H](C(=O)N2CCCCC2)[C@@]2(C)c3[nH]c4cc(-c5ccco5)ccc4c3CCN2C1=O	nt	nt	nt	nt	i	i	nt	nt
Cc1cc(C)n(C(=O)CSc2ccc(Cl)cc2)n1	i	i	i	i	i	i	nt	nt
N/C(=N\OC(=O)c1ccc(=O)n(Cc2ccc(Cl)cc2)c1)c1ccccn1	i	i	i	i	i	66.6	i	nt
C/C(C/C(C)=C1/SC(=S)NC1=O)=C1\SC(=S)NC1=O	nt	nt	nt	nt	i	nt	nt	nt
O=C(Nc1ccc(Cl)c(Cl)c1)N1CCCCCC1	i	i	i	i	i	i	nt	nt
CCCCN(CC)CCCNC(=O)c1cc2c(=O)n(C)c3ccccc3c2n1C	i	i	i	i	i	69.0	i	nt
O=C1/C(=C/c2ccccc2[N+](=O)[O-])COc2ccccc21	i	?	i	i	i	98	45	i
SMILES	SKKanGAS inh	Calb FLC	CSC inhib	Beta cell apopt	MPTP inh	Mdm2 MdmX PPI	Mdm2 MdmX conf	Full FLuc ctr
Cc1cc(C)cc(OCc2nc3ncc(Br)cc3[nH]2)c1	i	i	i	i	i	81.2	73.7	i
Cc1ccc(CS(=O)(=O)c2ncc(Cl)c(C(=O)Nc3ccc(OC(F)F)cc3)n2)cc1	54.0	i	105.1	i	i	91.3	86.1	53.7
COc1ccc(-c2nn(-c3ccccc3)cc2C(=O)N/N=C/c2ccc([N+](=O)[O-])o2)cc1	i	i	i	i	i	58	53	52
Cc1cc(C)c(NC(=O)Nc2ccc3c(c2)OCO3)c(C)c1	i	i	i	i	i	i	nt	nt
CCCCCCCCc1nc(SCC(C)=O)n[nH]1	i	i	i	i	i	i	nt	nt
COn1c2c(c3c4nonc4ccc31)CCCC2	i	i	i	i	i	59	47	55
Cc1ccc(N(CN2CCCC2=O)C(=O)c2ccccc2)cc1	i	?	i	i	i	i	nt	nt
COc1ccccc1N1CCN(C2CCC(C)CC2)CC1 (configuration not stated)	i	i	i	i	i	i	nt	nt
Cc1ccc(OC(=O)C2CCN(C(=O)c3ccccc3C)CC2)c(Br)c1	i	i	i	nt	i	i	nt	nt
Cc1ccc(CNC(=O)c2ccc3c(=O)n4c(-c5ccc(C)cc5)csc4nc3c2)cc1	i	i	nt	i	i	56.9	44.0	89.8
CC(C)C(=O)NC(Nc1ccccc1F)C(Cl)(Cl)Cl (configuration not stated)	i	i	i	i	i	i	nt	nt
COc1ccc(-c2c(-c3cc(OC)cc(OC)c3)n(C)c3ccc(-c4ccc(S(N)(=O)=O)cc4)cc23)cc1	nt	nt	i	i	i	56.7	i	80.3
O=C(NC12CC3CC(CC(C3)C1)C2)N1CCN(c2ccccn2)CC1	i	i	i	i	i	i	nt	nt
CCC[C@@H]1C[C@@]1(CCC)[C@@H](NP(=O)(c1ccccc1)c1ccccc1)c1ccc(C(=O)OC)cc1	97	i	i	nt	nt	75	i	73
Cc1oc2cc(O)cc(C)c2c(=O)c1-c1cnn(-c2ccccc2)c1	i	i	i	i	i	57.8	i	nt
O=C(CSc1nnnn1-c1ccccc1)Nc1nsc(-c2ccccc2)n1	i	i	i	i	i	84.3	80.9	i
COc1ccccc1N1CCN(S(=O)(=O)c2ccc(-c3cnc(C4CC4)o3)cc2)CC1	i	i	i	i	i	i	nt	nt
Cc1ccc(CN2CC(C(=O)N3CCN(S(=O)(=O)c4ccc(C)cc4C)CC3)CC2=O)cc1 (configuration not stated)	nt	nt	nt	i	i	i	nt	nt
CC(=O)c1c(C)[nH]c(C(=O)Nc2cccc(C#N)c2)c1C	i	i	i	i	i	i	nt	nt
O=C(CCC1CCCCC1)NCCN1C2=NC[C@@H](Cc3ccccc3)N2C[C@H]1Cc1ccc(O)cc1	i	i	i	i	i	67	54	63
CCn1c(=O)cc(OCC(=O)Nc2ccccc2N2CCN(C)CC2)c2ccccc21	i	i	nt	i	i	50	i	nt
COc1ccccc1N1CCN(C2CCN(C3CCC(c4ccccc4)CC3)CC2)CC1 (configuration not stated)	i	i	i	i	nt	59.9	i	nt
COc1ccccc1N1CCN(C(=O)c2cc3c(C)nc4ccccc4c3o2)CC1	i	i	i	i	i	53.9	i	nt
